# Bioassay records as filed in PubChem.
# 12-LOX inh = Primary qHTS assay for inhibitors of human arachidonate 12S-lipoxygenase (ALOX12): Round 2. AID 1671190, 2021. 580,000 tested, 1.1% active. purified 12hLO, xylenol orange hydroperoxide absorbance. Potency, µM (titrated, usually from 108 µM), inactives show at the highest dose activity change, negative = inhibition, actives largely listed as inhibitors. Polyunsaturated fatty acid lipoxygenase ALOX12 (Homo sapiens), P18054; note: % is set by controls: 0 for no effect and ±100 for the full control effect
#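 Purified human 12hLO at 150 nM in 25 mM Hepes, 0.01% Triton X-100, pH 7.0, preincubated 15 min at room temperature with compound. Reaction started with 40 uM arachidonic acid, 30 min at room temperature. Hydroperoxide measured by Fe-xylenol orange, 573/405 nm absorbance ratio.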
# G9a inh = qHTS Assay for Inhibitors of Histone Lysine Methyltransferase G9a. 350,000 tested, 8.8% active. Histone-lysine N-methyltransferase EHMT2 (Homo sapiens), Q96KQ7. Potency, µM (titrated, usually from 102 µM), for the others: at the highest dose activity, negative = inhibition, usual class: inhibitors. AID 504332, 2011. G9a H3K9 monomethylation, AlphaScreen, 2 h; note: % is set by controls: 0 for no effect and ±100 for the full control effect; nearly all actives have a fitted effect of over 75% in size
#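 Readings reflect AlphaScreen signal from monomethyl-H3K9 antibody detection. HMT at 20 nM; substrate b-H3K9 500 nM; cofactor SAM 20 uM; 2 h RT reaction; compounds tested as titrations in qHTS with 15 min preincubation.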
# Sfp inh = qHTS Assay for Inhibitors of Bacillus subtilis Sfp phosphopantetheinyl transferase (PPTase); 4'-phosphopantetheinyl transferase ffp (Bacillus subtilis), Q9F4F7; Biochemical Sfp PPTase activity, qHTS; Potency, µM, without a hit: largest response in the series, negative = inhibition, usual class: inhibitors; 310,000 tested, 3.5% active; AID 1490, 2009;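 note: the enzyme is Sfp with the accession as filed and its product quenches rhodamine fluorescence; 0% = enzyme reaction without inhibitor and -100% = no enzyme wells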
#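 Compounds were incubated with enzyme (final 15 nM) for 15 min at room temperature before substrate addition started the reaction. Fluorescence at 525 nm excitation, 598 nm emission was recorded immediately and after 30 minutes.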
# Glioma ERSR ind = qHTS for Inducers of the Endoplasmic Reticulum Stress Response (ERSR) in Human Glioma: qHTS. U87-MG GRP78 promoter luciferase reporter, 16 h. Potency, µM, for inactives: at the highest dose activation, usual class: activators. 420,000 tested, 0.02% active. AID 602332, 2012; note: series mostly up to about 76 µM; % of control where 0% means no effect; nearly all actives have a fitted effect of over 35% in size
#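 Stably transfected U87-MG glioma cells carrying a GRP78-based luciferase sensor; 16 h compound incubation. Luminescence end-point read 10 min after Bright-Glo addition at room temperature.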
# VDR inh = Inhibitors of the vitamin D receptor (VDR): qHTS; Potency, µM, for inactives: max response, negative = inhibition, usual class: inhibitors; VDR-SRC2-3 peptide fluorescence polarization, 2 h; AID 504847, 2011; Vitamin D3 receptor (Homo sapiens), P11473; 400,000 tested, 0.93% active; note: % is set by controls: 0 for no effect and ±100 for the full control effect
# Target sequence (P11473 whole entry, looked up): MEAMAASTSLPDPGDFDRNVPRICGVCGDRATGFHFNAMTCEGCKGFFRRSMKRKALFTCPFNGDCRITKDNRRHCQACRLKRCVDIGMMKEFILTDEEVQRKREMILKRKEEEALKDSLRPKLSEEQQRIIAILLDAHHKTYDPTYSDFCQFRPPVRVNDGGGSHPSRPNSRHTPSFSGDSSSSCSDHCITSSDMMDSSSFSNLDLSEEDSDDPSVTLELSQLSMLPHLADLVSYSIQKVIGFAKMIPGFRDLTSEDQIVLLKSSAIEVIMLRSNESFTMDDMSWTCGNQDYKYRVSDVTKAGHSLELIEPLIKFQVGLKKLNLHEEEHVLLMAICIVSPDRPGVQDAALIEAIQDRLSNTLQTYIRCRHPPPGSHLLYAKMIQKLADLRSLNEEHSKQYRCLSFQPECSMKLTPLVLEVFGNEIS
#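 Compounds are added to VDR with labelled SRC2-3 coactivator peptide and held 2 h at room temperature. Inhibition of the VDR–peptide interaction is then read as a change in fluorescence polarization.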
# * hit, by the source's call; ? = inconclusive; . = not tested or not shown; [ ] = remark or other dose. The sample as a whole holds a higher share of hits than the screen did. Calls come from the whole dose curve; as a rule, active = well fitted curve in the direction sought with a large enough effect; inconclusive = small, poorly fitted or top-dose-only effect, or another doubt; inactive = no such curve, though single readings can be large; an effect the other way counts as inactive or inconclusive. Potency is the fitted concentration of half-maximal effect.
SMILES,12-LOX inh,G9a inh,Sfp inh,Glioma ERSR ind,VDR inh
O=C(c1ccco1)N1CCN(C(c2ccccc2)c2nnnn2Cc2cccs2)CC1 (stereo unspecified),?,?,79.4µM*,-2.1%,-10.4%
Cc1onc(-c2ccccc2Cl)c1C(=O)O/N=C(\N)c1cccc([N+](=O)[O-])c1,-30.6%,.,.,2.3%,.
CCS(=O)(=O)N1N=C(c2ccc(C)cc2)CC1c1cc2ccc(OC)cc2nc1Cl (stereo unspecified),-29.1%,-9.4%[59 µM],.,-0.9%,-11.4%
O=C(Cc1ccc(Cl)cc1)N1CCOCC1,5.1%,19.1%,18.4%,-3.6%,-10.7%
O=C(COC(=O)c1ccccn1)c1cccc(Br)c1,-16.3%,.,-4.6%,-5.3%,-26.8%
COc1cccc(N=Nc2ccc(O)c3ncccc23)c1,?,10µM*,12.3%,4.3%,4.1%
N#C/C(=C\c1ccc(O)c(O)c1)C(=O)NCCc1ccccc1,?,9.47µM*,.,?,?
C/C(CC(=O)NCc1ccco1)=N\NC(=O)COc1ccc(Cl)cc1Cl,14.9%,?,3.9%,-2.5%,-2.8%
COc1ccc(S(=O)(=O)N2CCC(N3CCCC3)CC2)cc1,?,8.91µM*,-26.0%,-2.9%,-18.4%
COC(=O)CN1C(=O)S/C(=C/c2ccc(N3CCCCC3)o2)C1=O,44.7µM*,26.8%[0.501 µM],7.08µM*,15.9%,31.6µM*
CC1(C(=O)CSc2ncn[nH]2)CCC(=O)O1 (stereo unspecified),.,11.2µM*,56.2µM*,.,.
COc1cccc(NC(=O)COc2coc(CN3CCSCC3)cc2=O)c1,6.1%,.,.,.,.
COc1cccc(-c2noc(CC3CCN(C(=O)CCc4ccccc4)CC3)n2)c1,1.9%,.,.,.,.
CC(C)OC(=O)c1cc(-c2ccccc2)nc2ccccc12,2.3%,.,.,.,.
CCOc1cc(C(=S)N2CCOCC2)ccc1OC(=O)c1ccccc1,?,22.4µM*,79.4µM*,-3.0%,-15.1%
COc1ccc(COCC(O)CN(C)Cc2ccc(OC)c(OC)c2OC)cc1 (stereo unspecified),1.5%,.,.,.,.
COc1ccc(/C=C/C(=O)c2ccc3c(c2)OCO3)c(OC)c1,?,0.6%[59 µM],-8.6%,-1.0%,2.0%
O=C(COC(=O)c1cc(Br)ccc1O)Nc1cc(S(=O)(=O)N2CCCC2)ccc1Cl,-1.4%,14.2%,56.2µM*,-3.5%,1.8%
N#CC1(c2ccccc2)CCC(NCCc2ccccc2)CC1 (stereo unspecified),-58.7%,25.1µM*,-24.9%,-0.8%,-28.0%
CC(=O)c1c(N2CCCC2)[nH]c(-c2ccccc2)nc1=S,44.7µM*,?,-5.7%,1.0%,-16.3%
COc1ccc(-c2ocnc2C(=O)Nc2cc(Cl)ccc2C)cc1OC,-0.4%,.,.,.,.
O=C(CC1CCCC1)NCCC1CCN(C(=O)NC2CCCCC2)CC1,-1.2%,.,.,.,.
CC[N+]1(CC)CC2CCC(C)(C1)C2(C)C (stereo unspecified),44.7µM*,?,-4.0%,-2.0%,4.0%
CN(CC(=O)Nc1c(Cl)cccc1Cl)C(=O)CCC(=O)c1ccccc1,1.9%,50.1µM*,.,-3.4%,4.1%
COc1ccccc1NC(=O)C1=C(C)NC(SCC(=O)c2ccc(C)cc2)=C(C#N)C1c1ccco1 (stereo unspecified),0.0%,?,44.7µM*,.,.
CN(C)CCOC(=O)C12CC3CCC(CC(C3)C1)C2,-29.6%,.,.,.,.
N#Cc1cccc(OCC(=O)c2ccc3c(c2)OCCO3)c1,25.1%,.,.,.,.
CC(=O)Nc1cc(F)c(F)cc1NC(=O)c1cc2ccccc2oc1=O,-11.4%,.,.,.,.
FC(F)(F)c1c(C(F)(F)C(F)(F)F)nc2ccccc2c1Nc1ccccc1,-17.8%,.,.,.,.
